Bioassay records: PubChem, National Center for Advancing Translational Sciences (NCATS)
The list is not random: actives were taken first. Their share in the collection is about 18%.
TDP1 inh: TDP1 (human) enzyme inhibition. Q9NUW8. recombinant TDP1, AlphaScreen DNA substrate cleavage. Potency, µM (series often up to 130 µM), for the others: top-dose activity change, negative = inhibition, actives largely listed as inhibitors. 0.28% of 350,000 active; further: potency means the concentration at half of the fitted maximal effect; on the % scale 0 is the no-effect control and ±100 the full control effect; nearly all actives have a fitted effect of over 40% in size
Target sequence (Q9NUW8 whole entry, looked up): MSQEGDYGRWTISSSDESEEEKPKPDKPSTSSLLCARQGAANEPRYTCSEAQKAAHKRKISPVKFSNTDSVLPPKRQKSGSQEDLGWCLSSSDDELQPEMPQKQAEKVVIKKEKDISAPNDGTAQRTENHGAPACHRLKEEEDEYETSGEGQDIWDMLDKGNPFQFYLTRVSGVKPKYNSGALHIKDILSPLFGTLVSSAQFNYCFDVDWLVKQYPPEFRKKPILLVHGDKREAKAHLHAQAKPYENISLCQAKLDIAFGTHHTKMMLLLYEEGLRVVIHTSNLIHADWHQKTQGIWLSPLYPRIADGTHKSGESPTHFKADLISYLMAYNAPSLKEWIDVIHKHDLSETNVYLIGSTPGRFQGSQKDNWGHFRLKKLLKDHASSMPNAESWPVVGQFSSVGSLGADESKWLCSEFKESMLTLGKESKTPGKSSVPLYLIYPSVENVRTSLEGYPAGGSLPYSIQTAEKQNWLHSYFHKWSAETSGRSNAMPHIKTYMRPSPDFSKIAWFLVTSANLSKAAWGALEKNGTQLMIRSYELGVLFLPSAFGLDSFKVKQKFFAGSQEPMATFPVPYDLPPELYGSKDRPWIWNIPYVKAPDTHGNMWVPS
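Recombinant E. coli-expressed Tdp1 (1 nM) preincubated with compound 15 min at RT, then 5'-biotin/3'-phosphotyrosine-FITC DNA substrate (15 nM) added for 5 min. AlphaScreen beads (10 ug/ml) added, 10 min RT; tyrosine-FITC cleavage read as signal loss.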
TDP1 cell CPT: growth inhibition of DT40 Tdp1-/-;hTDP1 cells with camptothecin (screen for TDP1 inhibitors); chicken DT40 Tdp1-/-;hTDP1 cells + 20 nM CPT, ATP luminescence, 48 h; Potency, µM (titrated, usually from 46.2 µM), inactives show top-dose activity change, negative = growth inhibition, hits mostly inhibitors; 12% of 420,000 active; further: potency means the concentration at half of the fitted maximal effect; on the % scale 0 is the no-effect control and ±100 the full control effect; nearly all actives have a fitted effect of over 55% in size
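Chicken DT40 Tdp1-/- cells stably complemented with human TDP1 were seeded at 400 cells/well in medium containing 20 nM camptothecin, exposed to pin-transferred compounds, and grown at 37 °C for at least 48 hr. Viability was read as ATP luminescence.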
TGFb inhibitor: TGF-b pathway inhibition; HepG2 CAGA-GFP TGF-b/SMAD3 reporter, GFP fluorescence, 18 h; TGF-beta stimulated, 500 pg/mL final; Potency, µM (titrated, usually from 46.1 µM), for the others: top-dose activity, negative = inhibition, hits mostly inhibitors; 1.2% of 410,000 active; AID 588855; further: potency means the concentration at half of the fitted maximal effect; on the % scale 0 is the no-effect control and ±100 the full control effect; nearly all actives have a fitted effect of over 65% in size
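HEPG2 CAGA-GFP cells (1000/well, DMEM with 1% FBS) were pre-incubated 2 h at 37 degrees C, given compound by pin tool, then stimulated with TGF-beta at 500 pg/mL final for 18 h before per-cell GFP fluorescence imaging.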
TDP1 cell noCPT: qHTS for Inhibitors of human tyrosyl-DNA phosphodiesterase 1 (TDP1): qHTS in cells in absence of CPT | DT40 Tdp1-/- hTDP1 cells, no CPT, ATP luminescence, 48 h | Potency, µM (series often up to 46.2 µM), without a hit: at the top dose activity change, negative = growth inhibition, actives largely listed as inhibitors | 15% of 420,000 active; further: potency means the concentration at half of the fitted maximal effect; on the % scale 0 is the no-effect control and ±100 the full control effect; nearly all actives have a fitted effect of over 55% in size
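Growth of hTDP1-complemented DT40 Tdp1-knockout cells is measured by ATP luminescence after at least 48 hr compound exposure at 37 °C, with DMSO substituting for the 20 nM CPT used in the parallel screen.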
HepG2 viability: counter-screen for TGF-b inhibitors: cytotoxicity in HepG2 cells; AID 588856; Potency, µM (titrated, usually from 46.1 µM), inactives show at the top dose activity change, negative = cytotoxicity, actives largely listed as cytotoxic; HepG2 CAGA-GFP viability, ATP luminescence, 18 h; 0.76% of 410,000 active; further: potency means the concentration at half of the fitted maximal effect
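HepG2 CAGA-GFP cells (1000/well, DMEM with 1% FBS) received compound, then TGF-beta at 500 pg/mL final, and were incubated 18 hours at 37 degrees C. Viability was read by CellTiter-Glo luminescence. Media-only wells were set as complete cell-killing and DMSO as no toxicity.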
IL-1B inflam inh: inflammasome signaling inhibition, IL-1 beta readout; AID 743279; activity change, % at 57.5 µM; THP-1 LPS/ATP IL-1B secretion, AlphaLISA, 16 h; hits give low values; 4.7% of 360,000 active; in the data active means activity change below about -50%; inconclusive means mostly about -30% to -49%; further: on the % scale 0 is the no-effect control and ±100 the full control effect
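Secreted IL-1B measured by AlphaLISA bead assay after 16 h compound exposure of THP-1 cells; compounds (final up to 57.5 uM) added 1 h before LPS (250 ng/mL) and ATP (1.25 mM) stimulation; lower signal means less secretion.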
Numbers without * were called inactive; [ ] = remark or other dose. Unless noted, the call rests on the fitted dose curve; in most records, active means well fitted curve in the direction sought with a large enough effect; inconclusive means small, poorly fitted or top-dose-only effect, or another doubt; inactive means no such curve, though single readings can be large; an effect the other way counts as inactive or inconclusive.

What do the screens show for `O=C(N/N=C1\C/C(=N\NC(=O)c2ccncc2)c2ccccc21)c1ccncc1`?
TDP1 inh: 9%; TDP1 cell CPT: inconclusive; TGFb inhibitor: -16%; TDP1 cell noCPT: inconclusive; HepG2 viability: -32%; IL-1B inflam inh: 28

How did COc1ccc(N2C(=O)CSC23C(=O)N(CC(=O)NCCc2ccccc2)c2ccccc23)cc1 (stereo not drawn) do in these assays?
TDP1 inh: 3%; TDP1 cell CPT: 16µM*; TGFb inhibitor: -2%; TDP1 cell noCPT: inconclusive; HepG2 viability: -2%

What do the screens show for `NC(=O)C1CCN(C2=C(Cl)C(=O)c3ccccc3C2=O)CC1`?
TDP1 inh: -5%; TDP1 cell CPT: 2.3µM*; TGFb inhibitor: inconclusive; TDP1 cell noCPT: 2.9µM*; HepG2 viability: 7.1µM*; IL-1B inflam inh: -98*

Results for Cc1[nH]c(/C=C2/C(=O)Nc3ccc(S(=O)(=O)Cc4c(Cl)cccc4Cl)cc32)c(C)c1C(=O)N1CCCC1CN1CCCC1 (stereo not drawn) ?
TDP1 inh: 29%

How did COC(=O)C1=C(C)N(C(C)C)C(=O)C1(NC(C)=O)C(F)(F)F (stereo not drawn) do in these assays?
TDP1 inh: 0%; TDP1 cell CPT: 4%; TGFb inhibitor: -4%; TDP1 cell noCPT: 0%; HepG2 viability: 11%; IL-1B inflam inh: 0

Results for Cc1ccc(-c2cc(NC(=O)c3cccc(C)c3)on2)cc1 ?
TDP1 inh: 4%; TDP1 cell CPT: -21%; TGFb inhibitor: -4%; TDP1 cell noCPT: -26%; HepG2 viability: -17%

Results for COCCC1CCCCN1C(=O)c1cc(COc2ccc(-n3cncn3)cc2)on1 (stereo not drawn) ?
TDP1 inh: 2%; TDP1 cell CPT: 5.2µM*; TGFb inhibitor: -5%; TDP1 cell noCPT: 2.1µM*; HepG2 viability: -9%; IL-1B inflam inh: -15

Results for CC(=O)c1cccc(NC(=O)COC(=O)c2ccc3c(c2)OCO3)c1 ?
TDP1 inh: -1%; TDP1 cell CPT: -1%; TGFb inhibitor: 7%; TDP1 cell noCPT: 2%; HepG2 viability: 2%; IL-1B inflam inh: -11

How did O=C(Nc1ccc(S(=O)(=O)N2CCCCC2)cc1)c1ccc(CN2CCc3ccccc3C2)cc1 do in these assays?
TDP1 inh: -4%; TDP1 cell CPT: 10µM*; TGFb inhibitor: 4%; TDP1 cell noCPT: 4.6µM*; HepG2 viability: 0%; IL-1B inflam inh: -3

Results for COc1ccc(-c2ccc(CN3C(C)C(=O)N(Cc4cn(CCC5OCCO5)nn4)CCS3(=O)=O)cc2)cc1 (stereo not drawn) ?
TDP1 cell CPT: 9.2µM*; TGFb inhibitor: 5%; TDP1 cell noCPT: 23µM*; HepG2 viability: -44%; IL-1B inflam inh: -7

How did CCN(CC)C(=O)Cn1c(=O)n(CCCC(=O)NCc2ccccc2)c(=O)c2sccc21 do in these assays?
TDP1 inh: 5%; TDP1 cell CPT: -12%; TGFb inhibitor: 10%; TDP1 cell noCPT: -8%; HepG2 viability: 30%; IL-1B inflam inh: -15

How did CCOC(=O)N1CCN(C(=O)C2CCCN(S(=O)(=O)c3ccc(OCC)cc3)C2)CC1 (stereo not drawn) do in these assays?
TDP1 inh: 4%[56.1 µM]; TDP1 cell CPT: inconclusive; TGFb inhibitor: 0%; TDP1 cell noCPT: 16µM*; HepG2 viability: 0%; IL-1B inflam inh: 12

How did COc1ccc(S(=O)(=O)N2CCCCC2c2cc(C(=O)Nc3ccc(F)c(Cl)c3)no2)cc1 (stereo not drawn) do in these assays?
TDP1 cell CPT: 16µM*; TGFb inhibitor: 0%; TDP1 cell noCPT: 16µM*; HepG2 viability: -36%; IL-1B inflam inh: -17

What do the screens show for `O=C1CC2C(CCC23OCCO3)c2ccc3ccccc3c21` (stereo not drawn)?
TDP1 cell CPT: 2%; TGFb inhibitor: 0%; TDP1 cell noCPT: inconclusive; HepG2 viability: -23%; IL-1B inflam inh: 0

What do the screens show for `COc1ccc(OC2C(=O)N(c3ccc(C)c(C)c3)C2c2ccc(OC)c(OC)c2)cc1` (stereo not drawn)?
TDP1 inh: 2%; TDP1 cell CPT: inconclusive; TGFb inhibitor: 0%; TDP1 cell noCPT: 15µM*; HepG2 viability: -18%; IL-1B inflam inh: -7

Results for CCOC(=O)c1cccc(NC(=O)c2cccs2)c1 ?
TDP1 inh: -2%; TDP1 cell CPT: 23µM*; TGFb inhibitor: 0%; TDP1 cell noCPT: 15µM*; HepG2 viability: -12%; IL-1B inflam inh: -21

How did COc1cc(C#Cc2c(-c3ccccc3)n(C)c3ccccc23)cc(OC)c1 do in these assays?
TDP1 cell CPT: inconclusive; TGFb inhibitor: -16%; TDP1 cell noCPT: inconclusive; HepG2 viability: 4%; IL-1B inflam inh: 13

How did Cc1cc(=O)n(C(C)C(=O)N2CCCc3ccccc32)c2c1c(C)nn2-c1ccccc1 (stereo not drawn) do in these assays?
TDP1 inh: 7%; TDP1 cell CPT: 16µM*; TGFb inhibitor: -15%; TDP1 cell noCPT: inconclusive; HepG2 viability: 3%

What do the screens show for `Cc1nn2cc(-c3cccc(Cl)c3)cnc2c1Cl`?
TDP1 inh: 0%; TDP1 cell CPT: 16µM*; TGFb inhibitor: 0%; TDP1 cell noCPT: 15µM*; HepG2 viability: -24%; IL-1B inflam inh: 14

How did COCCCNC(=O)c1cc2cc(S(=O)(=O)N3CCCCC3)ccc2n1C do in these assays?
TDP1 inh: -5%; TDP1 cell CPT: inconclusive; TGFb inhibitor: -32%; TDP1 cell noCPT: inconclusive; HepG2 viability: -27%

What do the screens show for `CCCc1nnc(NC(=O)C2CCN(C(=O)c3ccco3)CC2)s1`?
TDP1 inh: 7%; TDP1 cell CPT: -4%; TGFb inhibitor: 14%; TDP1 cell noCPT: -9%; HepG2 viability: 15%; IL-1B inflam inh: 13

What do the screens show for `COc1cc(/C=N/NC(=S)N/N=C/c2cc(OC)c(OC)c(OC)c2)cc(OC)c1OC`?
TDP1 inh: 3%; TDP1 cell CPT: 4.1µM*; TGFb inhibitor: 0%; TDP1 cell noCPT: 3.7µM*; HepG2 viability: -3%; IL-1B inflam inh: 10

How did CC1CCC(N2CC(=O)N(C3CCCCC3)C(c3ccc(F)cc3)C2=O)CC1 (stereo not drawn) do in these assays?
TDP1 inh: 5%; TDP1 cell CPT: 4%; TGFb inhibitor: -8%; TDP1 cell noCPT: -21%; HepG2 viability: -29%

What do the screens show for `CC(=O)N1CCCC1c1nc2ccccc2n1Cc1ccccc1C` (stereo not drawn)?
TDP1 inh: 9%; TDP1 cell CPT: inconclusive; TGFb inhibitor: -1%; TDP1 cell noCPT: -29%; HepG2 viability: -10%

Results for COc1ccc(C(=O)NCCNc2nc3cc(C)cc(C)c3cc2C#N)cc1 ?
TDP1 cell CPT: inconclusive; TDP1 cell noCPT: inconclusive; IL-1B inflam inh: -19
